Laboratory results taken from PubChem BioAssay (NCI).
Compounds without any hit were thinned out: in the full panel of roughly 79,000, 15% have a hit. Calls of active or inactive are those of the source. No stated cut-off is given here; in the data, active means growth inhibition above about 70%; inactive means the rest.

Experiments:
[1] = NCI Yeast Anticancer Drug Screen. Data for the rad52 strain (AID 147);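 further: 0% = growth of vehicle-treated control cultures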; conditions: S. cerevisiae rad52 mutant growth inhibition, stronger effect = higher value
Method in brief: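 Growth of repair-deficient yeast cells was compared between compound-treated and vehicle-treated cultures to give percent inhibition.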

[2] = NCI Yeast Anticancer Drug Screen. Data for the wt1 strain (AID 149);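 further: 0% = growth of vehicle-treated wt1 cultures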; conditions: S. cerevisiae wt1 strain (SPY 50644) growth inhibition, stronger effect = higher value
Method in brief: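 Compounds are added to wt1 yeast cultures. Growth is then measured. Inhibition is expressed relative to vehicle-treated controls.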

[3] = NCI Yeast Anticancer Drug Screen. Data for the rad50EPP+ strain (AID 151);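 further: 0% = growth of vehicle-treated control cultures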; conditions: S. cerevisiae rad50 mutant strain, stronger effect = higher value
Method in brief: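 Measured: growth inhibition of rad50EPP+ yeast. Reference: vehicle-treated controls. Screen uses strains with defined genetic alterations in DNA damage repair or cell cycle control.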

[4] = NCI Yeast Anticancer Drug Screen. Data for the mgt1 strain (AID 153); conditions: S. cerevisiae mgt1 mutant growth inhibition, stronger effect = higher value
Method in brief: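 Compounds were applied to mgt1 mutant yeast, and growth was then compared against vehicle-treated control cultures to give percent inhibition.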

[5] = NCI Yeast Anticancer Drug Screen. Data for the rad50 strain (AID 155);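 further: 0% = growth of vehicle-only cultures of the same strain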; conditions: S. cerevisiae rad50 strain growth inhibition, stronger effect = higher value
Method in brief: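 Inhibition values express reduced yeast growth in compound-treated cultures relative to vehicle-treated controls.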

[6] = NCI Yeast Anticancer Drug Screen. Data for the mec2-1 strain (AID 157); conditions: S. cerevisiae mec2-1 strain, stronger effect = higher value
Method in brief: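 Compounds were applied to mec2-1 yeast cells. Their growth was then compared with that of vehicle-treated cultures to give growth inhibition.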

[7] = NCI Yeast Anticancer Drug Screen. Data for the rad14 strain (AID 159);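 further: 0% = growth of vehicle-treated control cultures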; conditions: S. cerevisiae rad14 strain growth inhibition, stronger effect = higher value
Method in brief: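 A mutant yeast strain defective in DNA damage repair is treated with compound; inhibition of its growth is scored against untreated, vehicle-exposed cultures.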

[8] = NCI Yeast Anticancer Drug Screen. Data for the sgs1 mgt1 strain (AID 161);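 further: 0% = growth of cultures given vehicle only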; conditions: S. cerevisiae sgs1 mgt1 strain, stronger effect = higher value
Method in brief: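 Yeast cells carrying a defined DNA-repair defect were exposed to test compounds. Growth inhibition was measured relative to vehicle-treated controls.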

[9] = NCI Yeast Anticancer Drug Screen. Data for the CLN2oe strain (AID 163);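 further: 0% = growth of vehicle-only control cultures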; conditions: S. cerevisiae CLN2oe strain, stronger effect = higher value
Method in brief: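 Cells of an engineered yeast line with disturbed cell-cycle regulation are treated with compound. Inhibition of growth is then calculated relative to the vehicle-treated reference.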

[10] = NCI Yeast Anticancer Drug Screen. Data for the cln2 rad14 strain (AID 165);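 further: 0% = growth equal to vehicle treated cultures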; conditions: S. cerevisiae cln2 rad14 strain, stronger effect = higher value
Method in brief: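 Strain: cln2 rad14 yeast, altered in cell cycle control and DNA damage repair. Read-out: growth inhibition vs vehicle.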

[11] = NCI Yeast Anticancer Drug Screen. Data for the bub3 strain (AID 167); conditions: S. cerevisiae bub3 mutant strain, stronger effect = higher value
Method in brief: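 Steps: expose the mutant yeast strain to compound; grow alongside vehicle-treated cultures; measure growth; express inhibition against the vehicle cultures.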

[12] = NCI Yeast Anticancer Drug Screen. Data for the wt2 strain (AID 169);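 further: 0% = growth of vehicle-treated yeast cultures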; conditions: S. cerevisiae wt2 strain growth inhibition, stronger effect = higher value
Method in brief: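 Growth of compound-treated yeast is measured and expressed as inhibition relative to vehicle-only controls.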

[13] = NCI Yeast Anticancer Drug Screen. Data for the sgs1 strain (AID 173);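 further: 0% = growth of vehicle-only control cultures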; conditions: S. cerevisiae sgs1 mutant, stronger effect = higher value
Method in brief: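 Strain with an altered DNA repair or cell cycle pathway exposed to compound. Growth then measured. Value = inhibition versus vehicle control.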

[14] = NCI Yeast Anticancer Drug Screen. Data for the mlh1 rad18 strain (AID 175); conditions: S. cerevisiae mlh1 rad18 strain growth inhibition, stronger effect = higher value
Method in brief: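 A repair-deficient yeast strain is exposed to test compound, and growth is scored relative to vehicle-treated controls.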

[15] = NCI Yeast Anticancer Drug Screen. Data for the rad18 strain (AID 177); conditions: S. cerevisiae rad18 mutant growth inhibition, stronger effect = higher value
Method in brief: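 DNA-repair-defective yeast; compound treatment; growth inhibition scored against vehicle.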

[16] = at 5.0 µM (retest, dose inferred, filed as 0.5)
[17] = at 50.0 µM (retest, dose inferred, filed as 5.0)

Measured: growth inhibition

O=C1NC(=O)C2C3C=CC(C3)C12 (stereo unspecified)
active: [3]; at 33.0 µM 91% | [3]; at 100.0 µM 97% | [4]; at 11.0 µM 89% | [4]; at 33.0 µM 96% | [4]; at 100.0 µM 97% | [8]; [17] 93% | [8]; at 50.0 µM 94.3% | [12]; at 11.0 µM 94% | [12]; at 33.0 µM 97% | [12]; at 100.0 µM 98% | [13]; at 11.0 µM 97% | [13]; at 33.0 µM 98% | [13]; at 100.0 µM 98%
inactive: [1]; at 1.2 µM -7% | [1]; at 3.7 µM 0% | [1]; at 11.0 µM -2% | [1]; at 33.0 µM -7% | [1]; at 100.0 µM -7% | [2]; at 1.2 µM -5% | [2]; at 3.7 µM -5% | [2]; at 11.0 µM -7% | [2]; at 33.0 µM -7% | [2]; at 100.0 µM -5% | [3]; at 1.2 µM 2% | [3]; at 3.7 µM 21% | [3]; at 11.0 µM 67% | [4]; at 1.2 µM -1% | [4]; at 3.7 µM 23% | [5]; at 1.2 µM -6% | [5]; at 3.7 µM -4% | [5]; [16] -149% | [5]; at 11.0 µM 5% | [5]; at 33.0 µM 8% | [5]; [17] -66% | [5]; at 50.0 µM 3.3% | [5]; at 100.0 µM 0% | [6]; at 1.2 µM -1% | [6]; at 3.7 µM 0% | [6]; [16] -46% | [6]; at 11.0 µM 1% | [6]; at 33.0 µM 1% | [6]; [17] -42% | [6]; at 50.0 µM -2% | [6]; at 100.0 µM -2% | [7]; at 1.2 µM -1% | [7]; at 3.7 µM 3% | [7]; at 11.0 µM 0% | [7]; at 33.0 µM -2% | [7]; at 100.0 µM -1% | [8]; [16] 31% | [9]; at 1.2 µM -4% | [9]; at 3.7 µM -1% | [9]; at 11.0 µM 0% | [9]; at 33.0 µM -6% | [9]; at 100.0 µM -3% | [10]; [16] -55% | [10]; [17] -54% | [10]; at 50.0 µM -13.2% | [11]; at 1.2 µM -5% | [11]; at 3.7 µM -4% | [11]; [16] -64% | [11]; at 11.0 µM -7% | [11]; at 33.0 µM -8% | [11]; [17] -62% | [11]; at 50.0 µM -3.55% | [11]; at 100.0 µM -5% | [12]; at 1.2 µM -5% | [12]; at 3.7 µM 40% | [13]; at 1.2 µM -4% | [13]; at 3.7 µM 63% | [14]; [16] -124% | [14]; [17] -123% | [14]; at 50.0 µM 10.6% | [15]; at 1.2 µM -2% | [15]; at 3.7 µM 0% | [15]; at 11.0 µM 0% | [15]; at 33.0 µM 0% | [15]; at 100.0 µM 1%

Clc1cccc(C(Nc2nncs2)Nc2nncs2)c1Cl
inactive: [1]; at 1.2 µM -1% | [1]; at 3.7 µM 2% | [1]; at 11.0 µM 9% | [1]; at 33.0 µM 28% | [2]; at 1.2 µM -2% | [2]; at 3.7 µM -1% | [2]; at 11.0 µM 0% | [2]; at 33.0 µM 11% | [2]; at 100.0 µM 34% | [3]; at 1.2 µM -1% | [3]; at 3.7 µM 4% | [3]; at 11.0 µM 14% | [3]; at 33.0 µM 47% | [4]; at 1.2 µM 0% | [4]; at 3.7 µM 0% | [4]; at 11.0 µM 0% | [4]; at 33.0 µM 12% | [4]; at 100.0 µM 49% | [5]; at 1.2 µM 4% | [5]; at 3.7 µM 48% | [5]; [16] 0% | [5]; at 11.0 µM 22% | [5]; at 33.0 µM 42% | [5]; [17] 37% | [5]; at 50.0 µM 51.1% | [6]; at 1.2 µM -1% | [6]; at 3.7 µM 4% | [6]; [16] 1% | [6]; at 11.0 µM 7% | [6]; at 33.0 µM 19% | [6]; [17] 29% | [6]; at 50.0 µM 20.7% | [6]; at 100.0 µM 51% | [7]; at 1.2 µM -2% | [7]; at 3.7 µM -2% | [7]; at 11.0 µM 2% | [7]; at 33.0 µM 19% | [8]; [16] 1% | [8]; [17] 50% | [8]; at 50.0 µM 66.5% | [9]; at 1.2 µM -1% | [9]; at 3.7 µM -2% | [9]; at 11.0 µM -1% | [9]; at 33.0 µM 9% | [9]; at 100.0 µM 34% | [10]; [16] -3% | [10]; [17] 25% | [10]; at 50.0 µM -2.6% | [11]; at 1.2 µM 0% | [11]; at 3.7 µM 0% | [11]; [16] -6% | [11]; at 11.0 µM 0% | [11]; at 33.0 µM 12% | [11]; [17] 14% | [11]; at 50.0 µM -20.6% | [12]; at 1.2 µM -2% | [12]; at 3.7 µM 8% | [12]; at 11.0 µM 1% | [12]; at 33.0 µM 19% | [12]; at 100.0 µM 54% | [13]; at 1.2 µM -1% | [13]; at 3.7 µM 3% | [13]; at 11.0 µM 16% | [13]; at 33.0 µM 51% | [14]; [16] 3% | [14]; [17] 57% | [14]; at 50.0 µM 55.3% | [15]; at 1.2 µM -4% | [15]; at 3.7 µM 6% | [15]; at 11.0 µM 14% | [15]; at 33.0 µM 42%
active: [1]; at 100.0 µM 70% | [3]; at 100.0 µM 92% | [5]; at 100.0 µM 83% | [7]; at 100.0 µM 71% | [11]; at 100.0 µM 77% | [13]; at 100.0 µM 86% | [15]; at 100.0 µM 87%
